Test results reported in PubChem BioAssay.
Inconclusive results are not listed. The source made the active and inactive calls.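 Rule for the calls, unless noted: active = normalized viability below 100% at a tested concentration; inactive = the rest.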

Tests used:
[1] = growth inhibition of DIPG glioma cells, dose response, cell-based, SU-DIPG-XVII, MIPE5.0, CellTiter-Glo, qHTS (AID 1347060; cut-off not given, nearly all actives have AC50 up to about 26 µM;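 note: cells exposed to compound for 48 hours before viability readout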); details: SU-DIPG-XVII viability, CellTiter-Glo ATP luminescence
[2] = growth inhibition of DIPG glioma cells, dose response, cell-based, SU-DIPG-XIII, MIPE4.0, CellTiter-Glo, qHTS (AID 1347061; cut-off not given, nearly all actives have AC50 up to about 37 µM;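 note: cells exposed to compound for 48 hours before readout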); details: SU-DIPG-XIII viability, CellTiter-Glo ATP luminescence
[3] = growth inhibition of DIPG glioma cells, dose response, cell-based, JHH-DIPG-1, MIPE4.0, CellTiter-Glo, qHTS (AID 1347062; cut-off not given, nearly all actives have AC50 up to about 27 µM;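 note: cells exposed to compound for two days before readout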); details: JHH-DIPG-1 viability, CellTiter-Glo ATP luminescence
[4] = growth inhibition of DIPG glioma cells, dose response, cell-based, SU-DIPG-IV, MIPE4.0, CellTiter-Glo, qHTS (AID 1347063; cut-off not given, nearly all actives have AC50 up to about 30 µM;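 note: compound exposure lasted 48 hours before the viability readout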); details: SU-DIPG-IV viability, CellTiter-Glo ATP luminescence
[5] = growth inhibition of DIPG glioma cells, dose response, cell-based, SU-DIPG-XIII, MIPE5.0, CellTiter-Glo, qHTS (AID 1347064; cut-off not given, nearly all actives have AC50 up to about 23 µM;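 note: cells exposed to compound for 48 hours before the viability read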); details: SU-DIPG-XIII viability, CellTiter-Glo ATP luminescence
[6] = viability loss in pontine glioma line – cell-based, SU-DIPG-XXV, MIPE5.0, CellTiter-Glo, qHTS, dose response (AID 1347065; cut-off not given, nearly all actives have AC50 up to about 26 µM;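 note: cells exposed to compound for 48 hours before ATP readout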); details: CellTiter-Glo ATP luminescence
[7] = SU-DIPG-VI glioma cell viability, MIPE4.0 library, CellTiter-Glo luminescence, qHTS (AID 1347066; cut-off not given, nearly all actives have AC50 up to about 30 µM;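 note: cells exposed to compound for 48 hours before readout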); details: CellTiter-Glo ATP luminescence
[8] = JHH-DIPG-1 glioma cell viability, MIPE5.0 library, CellTiter-Glo luminescence, qHTS (AID 1347067; cut-off not given, nearly all actives have AC50 up to about 26 µM;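 note: cells exposed to compound for 48 hours before readout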); details: JHH-DIPG-1 glioma viability, CellTiter-Glo ATP luminescence
[9] = SU-DIPG-XXV glioma cell viability, MIPE5.0 library, qHTS (AID 1347068; cut-off not given, nearly all actives have IC50 up to about 30 µM)
[10] = sensitizers of A549 cells to miR-34 induction, primary screen, imaging, A549 dox-inducible miR-34, nuclei and caspase counts (AID 1347080;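 active = compounds whose cell count with miR-34 switched on is under 0.7 times the count with it off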); details: A549 miR-34 inducible, Hoechst nuclei count, 48 h
[11] = modifiers of HSF1 nuclear foci, imaging, Selleck Cancer Library (AID 1347162; in the data active = plate-normalised HSF1 focus index below about 0.46); details: human cells, at 10 µM; SSMD: measured here: HSF1 foci SSMD mean; cell count: measured here: cell number; plate-normalised HSF1 focus index: stronger effect = lower value
[12] = survival rescue of mitochondrial mutant cells in low glucose, primary screen, MELAS cybrids, Rieske KO mouse fibroblasts, CellTiter-Glo (AID 1508586;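 active = mean z-score across replicates of 1.96 or higher in either the MELAS or the Rieske mutant cell line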;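 note: z relative to plate mean and SD of compound and empty wells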)
[13] = ovarian cancer cell viability with rucaparib, profiling panel, oncology-focused library, rucaparib conditional (AID 1508598); details: patient-derived ovarian cancer cells, CellTiter-Glo viability, 144 h, stronger effect = lower value

SMILES: CCNC(=O)c1noc(-c2cc(C(C)C)c(O)cc2O)c1-c1ccc(CN2CCOCC2)cc1
- AC50 [1]: 0.0166 µM (active)
- AC50 [2]: 0.105 µM (active)
- AC50 [3]: 0.0743 µM (active)
- AC50 [4]: 0.0526 µM (active)
- AC50 [5]: 0.0332 µM (active)
- AC50 [6]: 0.0118 µM (active)
- AC50 [7]: 4.69 µM (active)
- AC50 [8]: 0.0209 µM (active)
- outcome [9]: inactive
- fold change ([10]; stronger effect = lower value, cell number ratio, induced over uninduced): 1.03 (inactive)
- fold change ([10]; measured here: relative caspase fold change +Dox/-Dox): 0.796
- cell count ([10]; measured here: total cells with miR-34 induction, stronger effect = lower value): 1340
- cell count ([10]; measured here: total cells without miR-34 induction): 1290
- SSMD [11]: 2.25
- cell count [11]: 7410
- plate-normalised HSF1 focus index [11]: 1.08 (inactive)
- z-score ([12]; MELAS cybrid survival, CellTiter-Glo 48 h, stronger effect = higher value): 2.88 (active)
- z-score ([12]; Rieske KO mouse fibroblast survival, CellTiter-Glo 72 h): 0.0253
- viability ([13]; at 0.000305 µM, OCI-C5x cells, with rucaparib 10 µM, 100% = cells with rucaparib alone): 136% (inactive)
- viability ([13]; at 0.000305 µM, OCI-C5x cells, without rucaparib): 129% (inactive)
- viability ([13]; at 0.000305 µM, OCI-P5x cells, with rucaparib 20 µM, 100% = cells with rucaparib alone): 98% (active)
- viability ([13]; at 0.000305 µM, OCI-P5x cells, without rucaparib): 112% (inactive)
- viability ([13]; at 0.00122 µM, OCI-C5x cells, with rucaparib 10 µM, 100% = cells with rucaparib alone): 131% (inactive)
- viability ([13]; at 0.00122 µM, OCI-C5x cells, without rucaparib): 137% (inactive)
- viability ([13]; at 0.00122 µM, OCI-P5x cells, with rucaparib 20 µM, 100% = cells with rucaparib alone): 69.1% (active)
- viability ([13]; at 0.00122 µM, OCI-P5x cells, without rucaparib): 97.9% (active)
- viability ([13]; at 0.00488 µM, OCI-C5x cells, with rucaparib 10 µM, 100% = cells with rucaparib alone): 29.2% (active)
- viability ([13]; at 0.00488 µM, OCI-C5x cells, without rucaparib): 12.3% (active)
- viability ([13]; at 0.00488 µM, OCI-P5x cells, with rucaparib 20 µM, 100% = cells with rucaparib alone): 13.9% (active)
- viability ([13]; at 0.00488 µM, OCI-P5x cells, without rucaparib): 5.95% (active)
- viability ([13]; at 0.0195 µM, OCI-C5x cells, with rucaparib 10 µM, 100% = cells with rucaparib alone): 9.68% (active)
- viability ([13]; at 0.0195 µM, OCI-C5x cells, without rucaparib): 9.96% (active)
- viability ([13]; at 0.0195 µM, OCI-P5x cells, with rucaparib 20 µM, 100% = cells with rucaparib alone): 6.4% (active)
- viability ([13]; at 0.0195 µM, OCI-P5x cells, without rucaparib): 4.69% (active)
- viability ([13]; at 0.0781 µM, OCI-C5x cells, with rucaparib 10 µM, 100% = cells with rucaparib alone): 9.48% (active)
- viability ([13]; at 0.0781 µM, OCI-C5x cells, without rucaparib): 9.56% (active)
- viability ([13]; at 0.0781 µM, OCI-P5x cells, with rucaparib 20 µM, 100% = cells with rucaparib alone): 6.42% (active)
- viability ([13]; at 0.0781 µM, OCI-P5x cells, without rucaparib): 4.47% (active)
- viability ([13]; at 0.313 µM, OCI-C5x cells, with rucaparib 10 µM, 100% = cells with rucaparib alone): 8.98% (active)
- viability ([13]; at 0.313 µM, OCI-C5x cells, without rucaparib): 9.43% (active)
- viability ([13]; at 0.313 µM, OCI-P5x cells, with rucaparib 20 µM, 100% = cells with rucaparib alone): 5.55% (active)
- viability ([13]; at 0.313 µM, OCI-P5x cells, without rucaparib): 3.94% (active)
- viability ([13]; at 1.25 µM, OCI-C5x cells, with rucaparib 10 µM, 100% = cells with rucaparib alone): 10.6% (active)
- viability ([13]; at 1.25 µM, OCI-C5x cells, without rucaparib): 9.54% (active)
- viability ([13]; at 1.25 µM, OCI-P5x cells, with rucaparib 20 µM, 100% = cells with rucaparib alone): 4.83% (active)
- viability ([13]; at 1.25 µM, OCI-P5x cells, without rucaparib): 3.83% (active)
- viability ([13]; at 5 µM, OCI-C5x cells, with rucaparib 10 µM, 100% = cells with rucaparib alone): 9.11% (active)
- viability ([13]; at 5 µM, OCI-C5x cells, without rucaparib): 9.15% (active)
- viability ([13]; at 5 µM, OCI-P5x cells, with rucaparib 20 µM, 100% = cells with rucaparib alone): 3.61% (active)
- viability ([13]; at 5 µM, OCI-P5x cells, without rucaparib): 2.59% (active)
